Laboratory results from PubChem BioAssay (Tox21).
Inconclusive results are not listed. The source made the active and inactive calls. Unless noted, calls come from the whole dose curve; as a rule, active = well fitted curve in the direction sought with a large enough effect in the repeat runs; inconclusive = weak or mixed curves; inactive = no such curve, though single readings can be large; an effect the other way counts as inactive or inconclusive.

Tests used:
[1] = qHTS assay to identify small molecule agonists of the constitutive androstane receptor (CAR) signaling pathway - cell viability counter screen (AID 1224836); note: nearly all actives have a fitted effect of over 45% in size
In short: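 Counter screen multiplexed with the CAR reporter readout: HepG2 cells co-transfected with hCAR and the CYP2B6-2.2kb construct receive a 15-concentration compound series and 0.75 uM PK11195 (final), then CellTiter-Fluor fluorescence is read after 23 h.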

[2] = qHTS assay to identify small molecule antagonists of the constitutive androstane receptor (CAR) signaling pathway - cell viability counter screen (AID 1224837); note: nearly all actives have a fitted effect of over 45% in size; note: potency is the fitted concentration of half-maximal effect
In short: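 Viability was measured with CellTiter-Fluor in a HepG2 line carrying stably transfected hCAR and a CYP2B6-2.2kb construct. Cells were exposed for 23 hr at 37 C to 15 compound concentrations with 50 nM CITCO as agonist.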

[3] = molecular target: Nuclear receptor subfamily 1 group I member 3 (Homo sapiens) (UniProt Q14994); assay: qHTS assay to identify small molecule antagonists of the constitutive androstane receptor (CAR) signaling pathway (AID 1224838);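 note: HepG2 cells stably expressing hCAR with CYP2B6 luciferase reporter stimulated by CITCO; nearly all actives have a fitted effect of over 40% in size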
In short: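 Antagonist mode used CITCO at a final 50 nM to activate CAR in human hepatoma HepG2 cells carrying stable hCAR and a 2.2 kb CYP2B6 promoter-luciferase construct. Compounds were tested at 15 concentrations over 24 h, with luminescence as the end point.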

[4] = molecular target: Nuclear receptor subfamily 1 group I member 3 (Homo sapiens) (UniProt Q14994); assay: qHTS assay to identify small molecule agonists of the constitutive androstane receptor (CAR) signaling pathway (AID 1224839); note: nearly all actives have a fitted effect of over 15% in size; note: potency is the fitted concentration of half-maximal effect
In short: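 A 15-concentration quantitative screen uses HepG2 cells co-transfected stably with human CAR and CYP2B6-2.2kb reporter. Treatment lasts 24 h with 0.75 uM PK11195 final present; ONE-Glo luminescence is the signal.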

[5] = qHTS assay to identify small molecule antagonists of the estrogen related receptor signaling pathway with the pleiotropic PPARgamma coactivator (PGC) from Tox21 10K library - cell viability counter screen (AID 1224840; active = well fitted cell-killing curve with a large enough effect in the repeat runs, not every such curve was filed as active; note: nearly all actives have a fitted effect of over 40% in size)
In short: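 Multiplexed viability counter screen in the PGC/ERR cell line: cells treated with DMSO-dissolved compounds for 17.5 hours at 37 C, then viability measured as CellTiter-Fluor fluorescence.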

[6] = molecular target: Thyrotropin receptor (Homo sapiens) (UniProt P16473); assay: qHTS assay to identify small molecule agonists of the thyroid stimulating hormone receptor (TSHR) signaling pathway (AID 1224843; calls by dose curve; note: nearly all actives have a fitted effect of over 45% in size)
In short: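 A cell-based cAMP HTRF format was run in TSHR-transfected HEK293 cells, 800 per well. Treatment: 30 min, room temperature. Detection: 1 h with labelled cAMP and anti-cAMP cryptate. Concentration-response over 15 points, three replicates.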

[7] = qHTS assay to identify small molecule agonists of the hypoxia (HIF-1) signaling pathway - cell viability counter screen (AID 1224844; calls by dose curve; note: nearly all actives have a fitted effect of over 50% in size)
In short: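 Cytotoxicity was measured in parallel with the HRE-driven beta-lactamase readout: after 17 hrs of compound exposure at 37C, HRE-bla ME-180 cells received CellTiter-Glo and luminescence was recorded 30 min later.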

[8] = qHTS assay to identify small molecule agonists of H2AX (AID 1224845; active = well fitted activation curve with a large enough effect in the signal ratio in the repeat runs, not every such curve was filed as active; the % refers to the signal ratio)
In short: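 Phospho-H2AX Ser139 measured by HTRF (ex 320 nm; em 665 and 620 nm) after 24 hr antibody incubation. Compounds, 15 concentrations, 0.76% DMSO, were applied to CHO-K1 cells for 3hr at 37C before lysis.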

[9] = qHTS assay to identify small molecule agonists of the hypoxia (HIF-1) signaling pathway (AID 1224846; active = well fitted activation curve with a large enough effect in the signal ratio in the repeat runs, not every such curve was filed as active; the % refers to the signal ratio)
In short: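 Compounds from the Tox21 10K library, dissolved in DMSO, are tested for induction of a hypoxia response element–controlled beta-lactamase reporter in ME-180 cells. Exposure lasts 17 hrs at 37C after a 5 hr settling period, followed by CCF4-AM FRET substrate.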

[10] = qHTS assay to identify small molecule agonists of H2AX - cell viability counter screen (AID 1224847; calls by dose curve; note: top concentration of the series differs between compounds; nearly all actives have a fitted effect of over 30% in size)
In short: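 We seed wild-type CHO-K1 cells overnight, treat them for 3 hr at 37C with compounds in 15-concentration series, and quantify remaining viability by CellTiter-Glo luminescence.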

[11] = qHTS RealTime-Glo MT Cell Viability Assay in HEK293 cells - 32 hour (AID 1224868); note: top concentration of the series differs between compounds; nearly all actives have a fitted effect of over 50% in size
In short: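 Tox21 10K qHTS, HEK293, 600 cells/well, RealTime-Glo reagent co-dispensed with cells; 5 h preincubation, compound by pintool, 37 C, luminescence at 0–40 h.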

[12] = qHTS RealTime-Glo MT Cell Viability Assay in HepG2 cells - 40 hour (AID 1224870); note: nearly all actives have a fitted effect of over 50% in size
In short: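 Real-time viability: cells seeded at 600 per well together with NanoLuc and cell-permeant prosubstrate, compounds added after 5 h incubation. Luminescence tracked at 0, 8, 16, 24, 32 and 40 h of exposure.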

[13] = A CellTox Green Cytotoxicity Assay to monitor cytotoxicity in HEK293 cells - 40 hour (AID 1224871); note: nearly all actives have a fitted effect of over 45% in size; note: potency is the fitted concentration of half-maximal effect
In short: (§1)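 Cells (HEK293, 600/well) and dye reagent are dispensed together. After 5 h at 37 C, 23 nL compound is pinned in. Plates stay at 37 C for 40 h with fluorescence read at 0h, 8h, 16h, 24h, 32h and 40h.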

[14] = molecular target: Luciferin 4-monooxygenase (Photinus pyralis) (UniProt P08659); assay: qHTS assay to identify small molecule inhibitors of firefly luciferase (AID 1224835); note: nearly all actives have a fitted effect of over 25% in size; note: potency is the fitted concentration of half-maximal effect
In short: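 Inhibition of purified Photinus luciferase is measured by luminescence. Substrate levels (D-luciferin, ATP) sit at their KM values. Each compound is tested in a concentration series.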

[15] = A CellTox Green Cytotoxicity Assay to monitor cytotoxicity in HEK293 cells - 0 hour (AID 1224869); note: nearly all actives have a fitted effect of over 50% in size; note: potency is the fitted concentration of half-maximal effect
In short: as §1

[16] = qHTS assay to identify small molecule antagonists of the estrogen related receptor signaling pathway with the pleiotropic PPARgamma coactivator (PGC) from Tox21 10K library (AID 1224841; call rule not given here; note: potency is the fitted concentration of half-maximal effect)
In short: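 Steps: plate 2,000 PGC/ERR cells per well; incubate 6 h at 37 C with 5% CO2; transfer compounds from DMSO stocks by pin tool; incubate 18 h at 37 C; add One-Glo; measure luminescence 30 min later.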

[17] = qHTS assay to identify small molecule agonists of the estrogen related receptor signaling pathway with the pleiotropic PPARgamma coactivator (PGC) from Tox21 10K library (AID 1224842); note: nearly all actives have a fitted effect of over 15% in size
In short: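 Luminescence from One-Glo (30 min, room temperature) measured after PGC/ERR cells had 18 h at 37 C with pinned compound (23 nL in DMSO). Cells had been seeded at 2,000 per well and pre-incubated 6 h.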

[18] = qHTS assay to identify small molecule agonists of the estrogen related receptor (ERR) signaling pathway from Tox21 library (AID 1224849; calls by dose curve; note: nearly all actives have a fitted effect of over 15% in size); details: ERR reporter cell line, ONE-Glo luciferase, 18 h; at 92.4 µM (top of the series) unless noted
In short: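 Cells carrying the ERR reporter were plated and allowed to settle for 6 h, exposed to library compounds for 18 h at 37 C, then lysed with ONE-Glo and luminescence measured.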

[19] = qHTS RealTime-Glo MT Cell Viability Assay in HepG2 cells - 24 hour (AID 1224867); note: nearly all actives have a fitted effect of over 50% in size
In short: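 Cells + NanoLuc/prosubstrate dispensed (600 cells/well) → 5 h at 37 C/5% CO2 → compounds in DMSO transferred → 40 h incubation at 37 C, luminescence read at 0, 8, 16, 24, 32, 40 h.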

[20] = qHTS assay to identify small molecule antagonists of the estrogen related receptor (ERR) signaling pathway from Tox21 library (AID 1224848); note: nearly all actives have a fitted effect of over 50% in size; note: potency is the fitted concentration of half-maximal effect
In short: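 ERR cell line, 2,000 cells/well. 6 h settle, then compound (DMSO) added; 18 h at 37 C; ONE-Glo luminescence after 30 min RT.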
% is set by controls: 0 for no effect and ±100 for the full control effect.

Chain of Nuclear receptor subfamily 1 group I member 3 (Homo sapiens) (Q14994 whole entry, looked up): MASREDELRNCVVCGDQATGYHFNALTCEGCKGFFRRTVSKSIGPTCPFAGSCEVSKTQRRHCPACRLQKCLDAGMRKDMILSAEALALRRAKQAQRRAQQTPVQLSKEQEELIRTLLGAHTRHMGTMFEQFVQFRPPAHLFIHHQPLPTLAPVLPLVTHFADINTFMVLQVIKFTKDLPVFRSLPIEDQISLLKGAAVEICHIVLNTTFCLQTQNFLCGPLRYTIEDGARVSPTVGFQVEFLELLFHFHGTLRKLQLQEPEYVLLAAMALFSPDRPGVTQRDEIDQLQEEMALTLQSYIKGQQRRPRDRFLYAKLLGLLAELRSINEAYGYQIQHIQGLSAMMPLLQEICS
Chain of Thyrotropin receptor (Homo sapiens) (P16473 whole entry, looked up): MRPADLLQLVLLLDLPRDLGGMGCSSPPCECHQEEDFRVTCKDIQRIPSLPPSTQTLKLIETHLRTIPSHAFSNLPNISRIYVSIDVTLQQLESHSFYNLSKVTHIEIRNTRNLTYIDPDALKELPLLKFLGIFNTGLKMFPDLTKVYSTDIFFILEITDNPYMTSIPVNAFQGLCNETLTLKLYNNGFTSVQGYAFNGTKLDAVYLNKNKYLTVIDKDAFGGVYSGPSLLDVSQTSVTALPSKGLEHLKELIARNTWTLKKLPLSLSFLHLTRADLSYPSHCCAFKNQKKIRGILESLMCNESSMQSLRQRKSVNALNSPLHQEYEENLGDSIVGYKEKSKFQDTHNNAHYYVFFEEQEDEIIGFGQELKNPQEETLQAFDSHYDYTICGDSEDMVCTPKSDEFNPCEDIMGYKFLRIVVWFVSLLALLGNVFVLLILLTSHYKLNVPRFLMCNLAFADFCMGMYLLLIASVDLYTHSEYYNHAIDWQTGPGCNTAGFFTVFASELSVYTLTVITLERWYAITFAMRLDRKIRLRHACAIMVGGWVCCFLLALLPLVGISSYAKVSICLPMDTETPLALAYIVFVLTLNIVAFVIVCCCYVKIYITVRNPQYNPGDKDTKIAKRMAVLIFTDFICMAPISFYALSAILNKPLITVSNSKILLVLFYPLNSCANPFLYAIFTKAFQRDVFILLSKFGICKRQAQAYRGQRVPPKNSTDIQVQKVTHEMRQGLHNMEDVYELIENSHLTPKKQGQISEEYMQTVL
Chain of Luciferin 4-monooxygenase (Photinus pyralis) (P08659 whole entry, looked up): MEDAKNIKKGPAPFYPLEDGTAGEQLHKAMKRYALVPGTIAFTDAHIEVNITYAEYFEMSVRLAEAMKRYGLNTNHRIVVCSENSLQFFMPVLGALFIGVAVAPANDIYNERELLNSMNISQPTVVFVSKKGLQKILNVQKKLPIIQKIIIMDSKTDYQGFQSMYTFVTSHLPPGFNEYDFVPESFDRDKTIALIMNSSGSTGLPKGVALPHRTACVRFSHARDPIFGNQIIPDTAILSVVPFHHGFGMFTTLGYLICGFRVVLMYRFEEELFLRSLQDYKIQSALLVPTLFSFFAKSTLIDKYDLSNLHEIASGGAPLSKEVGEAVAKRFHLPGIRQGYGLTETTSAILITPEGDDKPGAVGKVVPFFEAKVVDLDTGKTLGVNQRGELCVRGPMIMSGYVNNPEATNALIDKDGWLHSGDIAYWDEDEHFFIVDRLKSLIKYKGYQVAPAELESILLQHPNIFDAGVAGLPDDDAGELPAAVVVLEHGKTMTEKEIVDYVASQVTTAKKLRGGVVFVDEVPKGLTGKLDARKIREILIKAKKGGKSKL

CCCCCCCCCCCCCCCCN
active: Potency [13] 12 µM
inactive: Potency [1] | Potency [2] | Potency [3] | Potency [4] | Potency [5] | Potency [6] | Potency [7] | Potency [8] | outcome [9] | Potency [10] | Potency [11] | Potency [12]

C[C@H](CN1CCCC1)C(=O)c1ccc(C(F)(F)F)cc1
inactive: Potency [14] | Potency [1] | Potency [4] | Potency [5] | Potency [6] | Potency [7] | Potency [8] | outcome [9] | Potency [10] | Potency [15]

O=C(O)c1cccnc1Nc1cccc(C(F)(F)F)c1
inactive: Potency [1] | Potency [3] | Potency [16] | Potency [17] | Potency [7] | Potency [8] | activity change, positive = activation [18] -25.2% [at 42.5 µM] | outcome [19] | Potency [11] | Potency [15] | Potency [12] | Potency [13]
active: Potency [14] 19.5 µM

O=C(Nc1ccc2c(c1)Cc1ccccc1-2)C(F)(F)F
inactive: Potency [1] | Potency [3] | Potency [6] | Potency [7] | outcome [9] | Potency [10] | outcome [19] | Potency [15] | Potency [12] | Potency [13]
active: Potency [14] 6.33 µM | Potency [4] 27.3 µM

CCCCCCCCCC(C)C=O (configuration not stated)
active: Potency [15] 24.5 µM | Potency [13] 19.5 µM
inactive: Potency [1] | Potency [2] | Potency [3] | Potency [4] | Potency [5] | Potency [6] | Potency [7] | Potency [8] | outcome [9] | outcome [19] | Potency [11]

CCCCCCCCCCCC(=O)OCC
inactive: Potency [14] | Potency [1] | Potency [6] | Potency [7] | Potency [8] | outcome [9] | Potency [10] | outcome [19] | Potency [11] | Potency [15] | Potency [12] | Potency [13]

CCOc1cc(OCC)c(C(C)=O)cc1OCC
inactive: Potency [14] | Potency [3] | Potency [16] | Potency [17] | Potency [6] | Potency [8] | outcome [9] | Potency [10] | activity change, positive = activation [18] -33.9% | Potency [15] | Potency [12] | Potency [13]
active: Potency [2] 26.8 µM | Potency [4] 23.9 µM

CCC(C)CCCC(C)(C)O (configuration not stated)
inactive: Potency [14] | Potency [1] | Potency [5] | Potency [6] | Potency [7] | Potency [8] | outcome [9] | Potency [10] | outcome [19] | Potency [11] | Potency [15] | Potency [12]

O=C(OCCCCCOC(=O)c1ccccc1)c1ccccc1
inactive: Potency [1] | Potency [2] | Potency [3] | Potency [4] | Potency [5] | Potency [16] | Potency [17] | Potency [8] | outcome [9] | Potency [10] | Potency [20] | activity change, positive = activation [18] 7.15% | outcome [19] | Potency [15] | Potency [13]

O=[N+]([O-])c1cccc(I)c1
inactive: Potency [14] | Potency [1] | Potency [3] | Potency [4] | Potency [6] | Potency [7] | Potency [8] | Potency [10] | outcome [19] | Potency [11] | Potency [15] | Potency [12]

N#C[C@@H]1CC(F)(F)CN1C(=O)CNC1CC2CCC(C1)N2c1ncccn1 (some centres not stated)
inactive: Potency [14] | Potency [1] | Potency [5] | Potency [16] | Potency [17] | Potency [7] | outcome [9] | Potency [10] | Potency [20] | activity change, positive = activation [18] -3.52% | Potency [11] | Potency [15] | Potency [12]

O=C(Cl)c1ccc(F)c(Cl)c1
inactive: Potency [1] | Potency [2] | Potency [3] | Potency [4] | Potency [5] | Potency [17] | Potency [6] | Potency [7] | Potency [8] | Potency [10] | Potency [20] | activity change, positive = activation [18] -7.97% | outcome [19] | Potency [15] | Potency [12] | Potency [13]

CCCCCCCCCCCCSCCOCCO
inactive: Potency [14] | Potency [1] | Potency [5] | Potency [16] | Potency [17] | Potency [6] | Potency [7] | Potency [8] | outcome [9] | Potency [10] | Potency [20] | activity change, positive = activation [18] -7.91% [at 42.5 µM] | outcome [19] | Potency [15] | Potency [12] | Potency [13]

COc1ccc(CN(CCN(C)C)c2ncccn2)cc1
inactive: Potency [14] | Potency [1] | Potency [5] | Potency [6] | Potency [8] | Potency [10] | outcome [19] | Potency [11] | Potency [15] | Potency [12] | Potency [13]

CC1=CC(=C(c2ccc(N)cc2)c2ccc(N)cc2)C=CC1=N
active: Potency [16] 2.76 µM | Potency [20] 2.19 µM
inactive: activity change, negative = inhibition [14] -4.83% [at 10.5 µM] | viability change, negative = cytotoxic [1] -5.57% [at 8.39 µM] | activity, negative = inhibition [3] 3.44% [at 8.39 µM] | activation [4] -0.508% [at 8.39 µM] | activation [17] -25.9% [at 8.39 µM] | activation [6] 3.86% [at 8.39 µM] | activity change, negative = cytotoxicity [7] -15.8% [at 6.97 µM] | activation (H2AX phosphorylation) [8] -3.22% [at 14 µM] | activation [9] 0.607% [at 7.01 µM] | activity change, positive = activation [18] -47.7% [at 8.39 µM] | activity change, negative = cytotoxicity [19] -2.94% [at 6.97 µM] | cytotoxicity [15] -6.03% [at 6.97 µM]

CC1=C(C)C(=O)C(C(CCCCCC(=O)O)c2ccccc2)=C(C)C1=O (configuration not stated)
inactive: Potency [14] | Potency [1] | Potency [5] | Potency [7] | Potency [8] | Potency [10] | outcome [19] | Potency [11] | Potency [15] | Potency [12] | Potency [13]

C=C[Si]1(C)O[Si](C)(C=C)O[Si](C)(C=C)O[Si](C)(C=C)O1 (configuration not stated)
inactive: Potency [1] | Potency [2] | Potency [3] | Potency [4] | Potency [5] | Potency [6] | Potency [7] | Potency [10] | outcome [19] | Potency [11] | Potency [15] | Potency [12] | Potency [13]

CC(COc1ccccc1)NC(C)C(O)c1ccc(O)cc1 (configuration not stated)
inactive: Potency [1] | Potency [2] | Potency [3] | Potency [4] | Potency [5] | Potency [16] | Potency [17] | Potency [6] | Potency [7] | Potency [8] | Potency [10] | Potency [20] | activity change, positive = activation [18] 0.415% [at 42.5 µM] | outcome [19] | Potency [11] | Potency [15] | Potency [13]
